FUS yeast rescue – qHTS for Suppressors of FUS Proteinopathy: Primary screen using FUS-linked yeast assay; S. cerevisiae FUS-expressing, growth rescue, OD600, 24 h; Potency, µM (highest dose often 76.6 µM), hits mostly activators; hit rate 0.24% among 390,000;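 note: plate controls were DMSO vehicle for no effect and reference control for full effect; nearly all actives have a fitted effect of over 55% in size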
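Galactose (2%) drives FUS expression in yeast precultured in raffinose; seeding density OD 0.005. Test compounds incubated 24hr at 30C and 99% humidity before absorbance at 600 nm was measured.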
Abeta yeast res – qHTS for compounds that reverse cellular toxicity of Amyloid beta (A-beta) peptide in yeast: Primary Screen. yeast expressing A-beta42, growth rescue, OD600, 48 h; response scale: 0% DMSO, 100% iron-clioquinol control. Potency, µM (highest dose often 46.1 µM), most hits filed as activators. hit rate 0.063% among 410,000. AID 1347071, 2019; note: nearly all actives have a fitted effect of over 55% in size
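Yeast A-beta toxicity model in growth medium with pinned compounds, 48 h at 30 C; growth read as absorbance at 600 nm. Normalized to FeCl3/clioquinol equimolar mix (positive) and DMSO (negative).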
TDP43 rescue – qHTS of TDP-43 Inhibitors | TDP-43 expressing yeast growth rescue, BacTiter-Glo, 24 h | Potency, µM (doses to about 46.1 µM), for inactives: at the highest dose growth rescue (activation), usual class: activators | hit rate 1.8% among 410,000 | AID 652104, 2013; note: % of control where 0% means no effect; nearly all actives have a fitted effect of over 50% in size
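Luminescence from BacTiter-Glo reports growth of TDP-43-expressing yeast after 24 hr at 30 deg C with compound. Cells were raffinose-pregrown to mid-log, then seeded in galactose medium at OD600=0.02.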
ERG Ets-DNA blk – qHTS for Small Molecule Inhibitors of the ERG Ets/DNA interaction. Transcriptional regulator ERG (Homo sapiens), P11308. fluorescence polarization, His-ERG Ets domain / labelled DNA. Potency, µM (titrated, usually from 76.9 µM), without a hit: at the top dose FP activity, negative = inhibition, hits mostly inhibitors. hit rate 0.028% among 370,000; active = well fitted inhibition curve with a large enough effect in the polarisation, with a control signal flat; inconclusive = small, poorly fitted or top-dose-only effect, or effect the other way, or a change in a side signal; inactive = no such curve, though single readings can be large or run the other way; the % refers to the polarisation;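 note: polarization taken with two DNA probes labelled with fluorescein and Texas red; % of control where 0% means no effect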
Target sequence (P11308 whole entry, looked up, the tested form may be a part): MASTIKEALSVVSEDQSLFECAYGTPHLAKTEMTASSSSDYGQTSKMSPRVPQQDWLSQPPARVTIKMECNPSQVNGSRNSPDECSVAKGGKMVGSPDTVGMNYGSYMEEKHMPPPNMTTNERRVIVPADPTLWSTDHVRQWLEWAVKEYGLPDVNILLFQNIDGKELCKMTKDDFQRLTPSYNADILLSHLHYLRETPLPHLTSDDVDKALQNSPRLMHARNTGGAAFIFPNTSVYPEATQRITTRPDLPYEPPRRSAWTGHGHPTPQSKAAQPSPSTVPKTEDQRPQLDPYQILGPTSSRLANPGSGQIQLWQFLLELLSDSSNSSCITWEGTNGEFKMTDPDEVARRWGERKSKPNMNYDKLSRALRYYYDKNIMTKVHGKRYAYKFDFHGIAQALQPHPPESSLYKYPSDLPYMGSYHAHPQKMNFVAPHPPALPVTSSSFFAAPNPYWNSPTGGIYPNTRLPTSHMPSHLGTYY
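His-tagged ERG Ets domain (1 uM in the protein solution; 300mM KCl, 50mM Tris-HCl, 1mM EDTA, 1mM DTT, pH 7.5) received compound, then a probe mix of 5 nM fluorescein-DNA and 100nM Texas-615-DNA. Fluorescence polarization was read for both dyes.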
aSyn yeast inh – qHTS of alpha-syn Inhibitors. hit rate 0.14% among 370,000. Potency, µM (series often up to 46.1 µM), for inactives: top-dose growth rescue (activation), actives largely listed as activators. Yeast expressing alpha-synuclein, growth rescue, BacTiter-Glo, 24 h; note: % of control where 0% means no effect; nearly all actives have a fitted effect of over 65% in size
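Galactose-induced alpha-syn yeast (OD600=0.02, raffinose-pregrown) + pinned cpd, 24 hr, 30 deg C; growth by BacTiter-Glo luminescence. Growth restoration scores as activation.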
Mito fusion act – qHTS Assay for Small Molecule Inhibitors of Mitochondrial Division or Activators of Mitochondrial Fusion. S. cerevisiae fusion-defective mutant growth rescue, CellTiterGlo 48 h. Potency, µM (highest dose often 46.1 µM), without a hit: top-dose growth rescue (activation), most hits filed as activators. hit rate 0.23% among 320,000. AID 485298, 2010; note: % of control where 0% means no effect; nearly all actives have a fitted effect of over 45% in size
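Yeast fusion mutant, YPEG (non-fermentable carbon), compound, 48 h at 37C non-permissive; CellTiterGlo added, 10 min RT, luminescence read. Rescued growth = division inhibition.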
* marks the source's active call; other numbers are inactive results; i = inactive; u = inconclusive; x = no result shown; ! = not active in a repeat; [ ] = dose if it differs, or a comment. The list is not random: actives were taken first. Their share in the collection is about 2.2%. Unless noted, calls come from the whole dose curve; as a rule, active = well fitted curve in the direction sought with a large enough effect; inconclusive = small, poorly fitted or top-dose-only effect, or another doubt; inactive = no such curve, though single readings can be large; an effect the other way counts as inactive or inconclusive. Potency is the fitted concentration of half-maximal effect.

SMILES	FUS yeast rescue	Abeta yeast res	TDP43 rescue	ERG Ets-DNA blk	aSyn yeast inh	Mito fusion act
O=S(=O)(c1ccc2[nH]c3c(c2c1)CCCC3)N1CCCCC1	i	i	-10%	11%	0%	-5%
COC(=O)[C@]12C[C@H](CC(=O)NCC3CCCCC3)C(=O)N(CCC3=CCCCC3)C1=C[C@H](C(C)C)O[C@@H]2C1CC1	i	x	x	x	x	x
Cc1cc(C)cc(NC(=O)CN2C(=O)CSc3ccc(S(=O)(=O)N(C)C)cc32)c1	i	i	22%	0%	x	x
COc1ccccc1NC(=S)NCCc1ccc(Cl)cc1	i	i	16µM*	-9%	6%	-1%
Cn1ncc(Cl)c1C(=O)NC1C2CC3CC(C2)CC1C3 (configuration not stated)	i	i	u	-3%	8%	5%
COC(=O)[C@]12C[C@H](CC(=O)NCCC(C)C)C(=O)N(Cc3cccc4ccccc34)C1=C[C@H](C(C)(C)C)O[C@@H]2C	22µM*	x	x	x	x	x
Cc1ccc(-n2nc(CO)c(C(=O)NCCO)n2)cc1	i	i	11%	-4%	x	x
CC1CC1c1ccc(/C=C(\C#N)C(=O)Nc2ccc(Cl)cc2)o1 (configuration not stated)	x	i	24%	23%	-15%	13%
CC(C)(C)C(=O)Nc1cc(-c2cccc(Br)c2)nn1-c1ccccc1	i	i	22µM*	-8%	x	x
CCCCCCCCOc1ccc(C(=O)O)cc1	i	i	15%	-14%	6%	13µM*
Cc1ccc(C)c2[nH]c(=O)c(CN(Cc3ccco3)C(=O)Nc3ccccc3)cc12	u	i	15%	6%	3%	14µM*
COc1ccc(/C(O)=C/C(=O)C(=O)Nc2c(C)n(C)n(-c3ccccc3)c2=O)cc1	28µM*	i	0%	-2%	0%	-4%
Cc1ccccc1-c1ccc(CN2C(C(C)C)C(=O)N(Cc3cn(CCC4OCCO4)nn3)CCS2(=O)=O)cc1 (configuration not stated)	10µM*	i	u	x	u	x
O=C(O)c1ccc(/C=C2\COc3ccccc3C2=O)cc1	i	i	11µM*	10%	u	-19%
O=C(Nc1ccccc1)c1cc(C2CCCN(C(=O)CCc3ccccc3)C2)on1 (configuration not stated)	i	i	18µM*	x	0%	x
CCc1ccc(NC(=O)CC2C(=O)N(c3ccc(OC)cc3)C(=O)N2Cc2cccs2)cc1 (configuration not stated)	i	i	10%	0%	x	x
CC(C)Cc1ccc(CN2C(C(C)C)C(=O)N(Cc3cn(CCC4OCCO4)nn3)CCS2(=O)=O)cc1 (configuration not stated)	u	i	11µM*	x	8%	x
Cc1ccc(C)n1NC(=O)c1ccccc1	20µM*	i	-2%	-1%	-2%	2%
COc1ccccc1-c1sc2cc3c(cc2c1C#Cc1cncn1C)OCO3	u	i	-31%	-1%	-10%	x
COc1ccc(CC(=O)Nc2ccc(-c3nc4ccccc4s3)c(C)c2)cc1OC	i	i	-3%	2%	x	x
CCc1noc(-c2ccc(N3CCCCC3)c([N+](=O)[O-])c2)n1	i	i	5%	3%	x	x
CC(=O)Nc1ccc(CNc2nc3cc(-c4cccc(C(F)(F)F)c4)sc3c(=O)n2C)cc1	i	i	7%	x	-16%	x
CCNC(=S)N1CCc2ccccc2C1	i	i	3%[9.22 µM]	-7%	0%	-3%
COC(=O)[C@]12C[C@H](CC(=O)NCC3CCCCC3)C(=O)N(CCc3ccc(OC)c(OC)c3)C1=C[C@H](COCc1ccccc1)O[C@@H]2C	10µM*	x	x	x	x	x
CS(=O)(=O)Nc1ccc([N+](=O)[O-])cc1Oc1ccccc1	i	i	24%	11%	-21%	23µM*!
SMILES	FUS yeast rescue	Abeta yeast res	TDP43 rescue	ERG Ets-DNA blk	aSyn yeast inh	Mito fusion act
O=C(COc1ccccc1)Nc1nc(-c2cccnc2)cs1	u	i	10µM*	6%	-8%	4%
COc1ccc(CCNC(=O)COc2cc(O)c3c(c2)OC(C)(C)CC3=O)cc1	i	i	u	-1%	-1%	4%
CCOC(=O)[C@]12CCCC=C1N(Cc1ccc(OC)cc1)C(=O)[C@@H]2CC(=O)N1CCCCC1	i	x	x	x	x	x
CCOC(=O)c1ccc(NC(=O)CCCn2nc(C)c3sc4ccccc4c3c2=O)cc1	i	i	12%	-6%	x	x
CCOC(=O)[C@]12CCCCC/C=C\1N(CCc1ccc(Cl)cc1)C(=O)[C@H]2CC(=O)N1CCSCC1	i	x	x	x	x	x
CCOc1ccc(CNC(=O)c2ccc3c(Cl)c4c(nc3c2)CCCC4)cc1	i	i	11µM*	2%	x	x
C[C@]12c3[nH]c4ccc(Cl)cc4c3CCN1C(=O)[C@@H](CC(=O)NCc1cccc(C(F)(F)F)c1)C[C@@H]2C(=O)N1CCOCC1	u	i	18%	1%	1%	x
COc1ccccc1NC(=O)CSc1ncn(-c2ccccc2)n1	x	i	10µM*	4%	6%	8%
CCCCCCCCN1C(=O)[C@H](CC(=O)NCc2ccc(OC)c(OC)c2)C[C@@]2(C(=O)OC)CCCCC=C12	u	i	20µM*	x	17%	x
Fc1ccccc1-n1cc(-c2ccccc2)[nH]c1=S	i	u	13µM*	1%	3%	0%
CCOc1ccccc1C(=O)Nc1ccc2nc(N3CCN(c4ncccn4)CC3)cc(C)c2c1	i	i	18µM*	1%	-15%	x
CCOC(=O)c1ccc(N2CCN(c3cccc(Cl)c3)CC2)c(NC(=O)Nc2ccc(OC)cc2OC)c1	i	i	-10%	-3%	x	x
COCCNC(=O)/C(C#N)=C/c1ccccc1Br	i	i	22µM*	1%	-3%	4%
FC(F)(F)c1cccc(N2CCN(C3=Nc4ccccc4Sc4ccccc43)CC2)c1	i	x	x	x	x	x
Cc1ccc(CNC(=O)C2CCCN(S(=O)(=O)c3ccc4c(ccn4C)c3)C2)cc1 (configuration not stated)	i	i	0%	1%	x	x
O=C(Cc1cccc(F)c1)NO	x	x	x	x	2%	x

High-throughput results from PubChem BioAssay.
